# High-throughput results deposited in PubChem by National Center for Advancing Translational Sciences (NCATS).
# Pf growth 48h – P. falciparum growth inhibition at 48 hours (one generation) | P. falciparum luciferase growth in erythrocytes, 48 h | Potency, µM (doses to about 28.7 µM), for the others: at the highest dose activity change, negative = inhibition, actives largely listed as inhibitors | AID 504832 | 5.9% of 310,000 active; also: potency is read from the fitted curve at half-maximal effect; % is scaled to controls: 0 for no effect and ±100 for the full control effect
#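 First compound was added to culture medium, then infected red cells at 0.1% parasitemia and 2% hematocrit (final). After incubation at 37 C under 5% CO2, luciferase detection reagent was dispensed and light output recorded.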
# Shiga toxin inh – blocks Shiga toxin action in Vero cells; inhibition, % at 38.7 µM; Vero cells, Shiga toxin protein synthesis inhibition reporter; 9.2% of 290,000 active; in the data active = inhibition mostly above about 28%, no sharp cut-off; inactive = mostly below about 43%; also: 0% is about no effect
# CHX counter – affects cycloheximide protein synthesis inhibition readout, counter-screen; cell reporter, cycloheximide protein synthesis inhibition counterscreen; max response, %; 12% of 300,000 active; in the data active = max response mostly above about 13%, no sharp cut-off; inactive = mostly below about 14%; also: read at 38.3 µM for the half of the compounds with a filed dose; 0% is about no effect
# LASV entry inh – inhibitors of Lassa virus binding or cell entry | AID 540256 | Lassa virus pseudotype entry inhibition, cell reporter | 1.2% of 300,000 active | Potency, µM (doses to about 37.9 µM), for the others: at the highest dose activity change, negative = inhibition, usual class: inhibitors; calls by dose curve; tested in HEK293 cells; also: potency is read from the fitted curve at half-maximal effect; % is scaled to controls: 0 for no effect and ±100 for the full control effect; nearly all actives have a fitted effect of over 50% in size
# MARV entry inh – blocks Marburg virus binding to or entry into cells; Potency, µM (top dose mostly 37.8 µM), inactives show at the highest dose activity change, negative = inhibition, usual class: inhibitors; Marburg virus pseudotyped entry inhibition, cell reporter; 1.8% of 300,000 active; calls by dose curve; tested in HEK293 cells; also: potency is read from the fitted curve at half-maximal effect; % is scaled to controls: 0 for no effect and ±100 for the full control effect
# Pf growth 96h – P. falciparum growth inhibition at 96 hour, primary screen for plastid delayed-death inhibitors | P. falciparum luciferase reporter growth, 96 h | AID 504834 | Potency, µM (series often up to 28.7 µM), without a hit: top-dose activity change, negative = inhibition, most hits filed as inhibitors | 6.9% of 320,000 active; also: potency is read from the fitted curve at half-maximal effect; % is scaled to controls: 0 for no effect and ±100 for the full control effect
#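 Readout is luminescence from an integrated firefly luciferase in P. falciparum. Red cells, 2% hematocrit and 0.05% parasitemia final, were cultured with compound through two parasite generations (96 hours) at 37 C, 5% CO2.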
# Starred values were filed as active, the others as inactive; u = inconclusive; x = no result shown; [ ] = dose if it differs, or a comment. Hits are enriched below; roughly 19% of the tested compounds scored in any of these assays. Unless noted, calls follow the shape of the dose curve; as a rule, active = well fitted inhibition curve with a large enough effect; inconclusive = small, poorly fitted or top-dose-only effect, or another doubt; inactive = no such curve, though single readings can be large or run the other way.
SMILES,Pf growth 48h,Shiga toxin inh,CHX counter,LASV entry inh,MARV entry inh,Pf growth 96h
CC(=O)O[C@@H]1[C@H]2[C@@H](C[C@@H](C)[C@@H]3C=CC(=O)[C@@]13C)OC(=O)[C@@H]2C,u,-6.2,3.9,x,x,u
COc1ccc(S(=O)(=O)CCC(=O)N2c3ccccc3CC2C)cc1 (stereo not given),-25.4%,-7.6,-4.8,-8.9%,0.9%,10.2%
Cc1nn(Cc2ccc(Cl)cc2)c(C)c1NC(=O)c1cc(-c2ccco2)on1,u,-13.2,-1.2,x,-5.6%,14.7%
O=C(CN(C(=O)CSc1nnc(COc2ccccc2)o1)c1ccc(F)cc1)NC1CCCCC1,11.7µM*,-2.4,-2.2,-18.2%,-27.2%,u
CCc1ccccc1NC(=O)C(NS(=O)(=O)c1ccc2c(c1)CCC(=O)N2)c1ccccc1 (stereo not given),x,x,x,1.9%[46.1 µM],-4.8%[46.1 µM],x
COc1cc2c(cc1OC)-c1c(OC)c(OC)cc3c1[C@H](C2)N(C)CC3,u,-16.0,-4.6,-14.8%,-24.4%,3.7µM*
CCOC(=O)CNC(=O)c1nn(-c2ccc(OCC)cc2)c(=O)c2ccccc12,7.3%,13.1,-1.2,-8.5%,24.0%[46.1 µM],42.1%
CC(C)(C)[C@H]1C=C(C(=O)Nc2ccccc2)O[C@@H](OCc2ccc(CO)cc2)C1,u,18.4,12.1*,x,x,u
CCC(=O)Nc1ccc(Cl)c(NC(=S)NC(=O)COc2ccc(Cl)cc2)c1,32.6%,-6.0,-4.3,-10.5%,u,1.85µM*
COc1ccccc1S(=O)(=O)Nc1cc(C)nn1-c1ccc(C)cc1,2.62µM*,-5.0,-3.1,2.0%,-18.7%[46.1 µM],u
CCCc1ccc2oc(C(=O)N(C)Cc3nccs3)c(C)c2c1,-18.4%,116.7*,56.1*,x,x,u
Cc1cc(C)n2nc(-c3ccc(Br)cc3)cc2n1,157.2%,x,25.7*,x,x,16.3%
CCOC(=O)N1C(COCc2ccccc2)C=CCS1(=O)=O (stereo not given),x,180.8*,77.9*,x,x,x
Cc1cccc(NC(=O)CN2CCCCCC2)c1,22.5%,19.3,5.5,12.8%[46.1 µM],-10.5%[46.1 µM],20.2%
CC1Cc2ccccc2N1CC(=O)c1c(N)n(Cc2ccccc2)c(=O)n(C)c1=O (stereo not given),8.28µM*,-17.1,0.4,19.7%,-6.2%,9.28µM*
COc1ccc(C(=O)SC2=NCCS2)cc1,-2.8%,-0.3,-2.9,-17.4%,-28.1%,u
COc1ccc(CC(=O)OCC(=O)Nc2ncc(Cl)cc2Cl)cc1OC,x,-7.0,-2.8,4.6%,13.8%,70.6%
O=C(N/N=C/c1ccccc1)c1ccc(CN2C(=O)c3cccc4cccc2c34)cc1,-4.6%,19.3,-2.1,-0.9%,13.7%,-0.6%
O=C(NCc1ccc2c(c1)OCO2)c1cc(-c2ccccc2Cl)on1,32.5%,19.1,3.6,10.0%,2.7%,u
CCN(CC)CCn1c(NC(=O)c2ccc(C)cc2)nc2ccccc21,121.3%,x,44.3*,-9.6%,u,6.57µM*
Cc1cccc(C(=O)NC2CCN(S(=O)(=O)c3ccccc3F)CC2)c1,u,15.9,-1.2,x,x,-11.2%
C#CCOCCOCCOCCNc1nc(N2CCN(C(=O)[C@H](Cc3cc4ccccc4[nH]3)n3cc([C@@H](N)CC(C)C)nn3)CC2)nc(N2CCN(C(=O)[C@H](Cc3cc4ccccc4[nH]3)n3cc([C@@H](N)CC(C)C)nn3)CC2)n1,2.62µM*,20.5,1.0,x,x,4.15µM*
Cc1cccc(C(=O)N=c2sccn2C)c1[N+](=O)[O-],70.8%,74.1*,50.4*,x,x,68.6%
Cc1cc(CNC(=O)COC(=O)Cn2[nH]c(=O)c3ccccc3c2=O)cc(C)c1O,u,x,x,-4.3%,-1.5%,1.2%
Cc1nc(NC(=O)/C=C/c2ccccc2)sc1C(=O)N(C)C,137.5%,80.3*,40.2*,19.4%,u,43.2%
SMILES,Pf growth 48h,Shiga toxin inh,CHX counter,LASV entry inh,MARV entry inh,Pf growth 96h
Brc1cccc(-c2nnc(-c3ccccc3)o2)c1,209.4%,55.2*,27.0*,u,u,16.6%
CCOC(=O)N1CCN(C(=O)COc2cc(C)c(Cl)c(C)c2)CC1,-9.8%,-2.6,-0.9,-16.6%,u,0.0%
Cn1c(SCC(=O)c2ccc3c(c2)OCO3)nnc1-c1ccccn1,8.7%,19.4,24.5,7.4%,19.7%,x
Nc1nc(-c2ccccn2)nc(N)c1Cc1ccc(Cl)cc1Cl,1.85µM*,56.0*,37.0*,u,u,1.31µM*
CCOC(=O)C(C)Sc1cc(CS(=O)(=O)c2ccccc2)nc(-c2ccccc2)n1 (stereo not given),23.2%,-6.9,-1.7,-4.1%,-29.1%,10.4µM*
COc1cc(SC)ccc1C(=O)Nc1ccc(Br)cn1,-44.9%,76.1*,30.6*,x,x,289.9%
COc1ccc(NC(=O)COc2ccccc2C)cc1S(=O)(=O)N1CCCCC1,-18.7%,x,x,u,u,u
CCCCCC(C)NC(=O)c1cc(S(=O)(=O)N2CCCCC2)ccc1N1CCOCC1 (stereo not given),13.1µM*,x,x,x,x,u
O=C1C2C(c3ccccc3)(C(=O)N1c1ccc(Cl)cc1)C2(c1ccccc1)c1ccccc1 (stereo not given),4.15µM*,9.8,-2.7,-22.6%,u,u
COc1ccc(N2C(=O)/C(=C\c3ccco3)N=C2SCC(=O)NC(C)C)cc1Cl,-30.0%,7.4,1.7,20.4%,5.6%,u
CC(C)CCOc1ccc(C(=O)O)cc1,19.9%,-4.1,11.6,14.2%,4.2%,x
O=C(O)CCC(=O)c1cccc2ccccc12,x,-10.4,-2.8,u,u,19.1%
COc1ccc(NC(=O)CN2CCN(c3ccccn3)CC2)cc1Cl,19.4%,-5.1,1.0,x,x,u
COc1ccc(C(=O)Nc2ccc3ccccc3n2)cc1OC,74.4%,x,29.2*,x,x,u
O=[N+]([O-])c1ccc2oc(C3CCCCC3)nc2c1,107.2%,76.2*,28.7*,u,9.1%,36.0%
O=C(Nc1cccnc1)c1ccc(CSc2ccccc2)cc1,67.2%,73.0*,41.1*,21.0%,4.2%[46.1 µM],67.3%
CCOc1ccccc1-n1c(N)c(C(N)=O)sc1=S,28.1%,-7.5,8.4,2.6%,2.8%,1.65µM*
CC(C)CCOc1ccc(C2CC(=O)N(C)C2=O)cc1 (stereo not given),-3.1%,32.8,21.1*,x,x,1.7%
Cn1c(=O)c2c(nc(SC3C(=O)CC(C)(C)CC3=O)n2C)n(C)c1=O,23.8%,7.2,-5.1,-4.5%,2.5%,11.7µM*
CSc1ccccc1NC(=O)c1onc(C)c1Cl,x,2.7,-5.1,x,x,u
CCOc1ccc2nc(SCC)[nH]c2c1,75.3%,125.4*,53.5*,-3.9%,-4.4%,63.4%
N/C(=N\OC(=O)Cc1ccccc1)c1ccc([N+](=O)[O-])cc1,13.1%,41.6*,29.7*,13.4%,-3.5%,46.0%
